# Data as given in PubChem BioAssay AID1851 (National Center for Advancing Translational Sciences (NCATS), 2009).
# Hit rate of the full screen: of about 16,000 compounds, about 5,700 (36%) were called active. About 24% were inconclusive and are not listed. Some of the results follow. Unmarked numbers belong to inactive results. Calls come from the whole dose curve; as a rule, active = well fitted curve in the direction sought with a large enough effect; inconclusive = small, poorly fitted or top-dose-only effect, or effect the other way; inactive = no such curve, though single readings can be large or run the other way.
# Target: Cytochrome P450 1A2 (Homo sapiens) (UniProt P05177)
# Sequence (P05177 whole entry, looked up): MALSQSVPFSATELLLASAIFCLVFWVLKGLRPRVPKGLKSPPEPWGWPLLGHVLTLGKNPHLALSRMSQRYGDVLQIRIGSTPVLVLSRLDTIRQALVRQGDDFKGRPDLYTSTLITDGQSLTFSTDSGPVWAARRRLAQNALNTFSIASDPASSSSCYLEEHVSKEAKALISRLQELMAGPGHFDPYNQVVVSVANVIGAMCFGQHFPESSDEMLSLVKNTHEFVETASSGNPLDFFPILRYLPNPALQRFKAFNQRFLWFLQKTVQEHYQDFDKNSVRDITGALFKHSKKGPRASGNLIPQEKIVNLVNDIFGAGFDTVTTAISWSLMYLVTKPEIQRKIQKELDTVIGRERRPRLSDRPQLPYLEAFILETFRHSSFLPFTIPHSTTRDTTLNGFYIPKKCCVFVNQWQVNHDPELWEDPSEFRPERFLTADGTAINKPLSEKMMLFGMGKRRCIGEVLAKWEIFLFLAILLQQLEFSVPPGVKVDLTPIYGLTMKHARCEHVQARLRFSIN
# Test: Cytochrome panel assay with activity outcomes
# Conditions: recombinant CYP, pro-luciferin dealkylation, luminescence, p450-cyp1a2; series mostly up to 57.1 µM; activity, negative = inhibition: at the top concentration
# % is set by controls: 0 for no effect and ±100 for the full control effect.
SMILES,"activity, negative = inhibition",AC50
Cc1c(Cl)cccc1Nc1ccccc1C(=O)O,–,3160 nM (active)
O=C(O)C1CCCCC1C(=O)Nc1ccccc1Cl (configuration not stated),-11.2%,–
Cc1ccc(N(Cc2ccccc2)Cc2ccccc2)cc1,-24.2% [at 2.29 µM],–
CNc1nc(-c2ccccc2OC)nc2ccccc12,–,398 nM (active)
c1ccc(CNc2nc(-c3ccc4c(c3)OCO4)nc3ccccc23)cc1,–,501 nM (active)
O=C(NC12CC3CC(CC(C3)C1)C2)C12CC3CC(C1)CC(n1cnc(Cl)n1)(C3)C2,–,inactive
NS(=O)(=O)c1ccc(N=Nc2c(O)c(C(=O)O)cc3ccccc23)cc1,-20.8% [at 11.4 µM],–
COc1cccc([C@H]2Oc3ccc(OC)cc3/C(=N\O[C@@H]3O[C@H](COC(C)=O)[C@H](OC(C)=O)[C@H](OC(C)=O)[C@H]3OC(C)=O)[C@@H]2O)c1,2.78% [at 11.4 µM],–
O=C(c1cc(Br)ccc1O)c1cc(Br)ccc1O,–,1000 nM (active)
Cc1cccc(CCNc2nc3ccccc3n3nnnc23)c1,–,891 nM (active)
CC1CCN(CCCCOc2ccccc2[N+](=O)[O-])CC1,-15.7%,–
COc1ccc(C(=O)Nc2cc(OC)cc(OC)c2)cc1,–,12600 nM (active)
c1ccc2sc(NC3=NCN(C4CCCCCC4)CN3)nc2c1,-20.1%,–
O=C(NNC(=S)NCc1ccco1)c1ccc(Cl)s1,–,22400 nM (active)
COc1cccc([C@H](O)Cn2cc(-c3cccc(CON=C(C)C)c3)nn2)c1,-3.64% [at 11.4 µM],–
CCOC(=O)C1=C(O)C(=O)N(Cc2ccccc2)C1,–,1000 nM (active)
O=C(NCc1n[nH]c(=S)n1-c1ccccc1)c1ccc(S(=O)(=O)N2CCOCC2)cc1,-2.11%,–
N=c1n(-c2ccccc2)c(O)cc(=O)n1-c1ccccc1,-4.91%,–
CC(=O)C1=NOC(CNC(=O)c2c(-c3ccccc3Cl)noc2C)C1 (configuration not stated),4.12%,–
CCc1cc2c(=O)c(-c3nc4ccccc4[nH]3)coc2cc1OC(=O)N1CCOCC1,-29.4%,–
CC(=O)[C@H]1CC[C@@H]2[C@H]3CC=C4C[C@@H](O)CC[C@]4(C)[C@H]3CC[C@]12C,-9.13% [at 25.6 µM],–
CS[C@@H](CC(=O)O)C(=O)O,6.13% [at 11.4 µM],–
CCCC(=O)Nc1c(C)n[nH]c1C,-12.9%,–
Cc1ccc(NC(=O)NCCCc2ccccc2)cc1,–,3550 nM (active)
CNC(=O)/C=C1\NC(C)(C)Cc2c1ccc1ccccc21,–,6310 nM (active)
O=C(NCc1cccnc1)[C@@H]1[C@@H](C(=O)O)[C@H]2CC[C@@H]1O2,-11% [at 11.4 µM],–

SMILES,"activity, negative = inhibition",AC50
Cc1cc(C)nc(SCc2nnc(SCC(N)=O)n2Cc2ccco2)n1,-2.93%,–
Cc1ccc(Oc2ccccc2/C=C2\SC(=O)N(C)C2=O)cc1,–,3160 nM (active)
Cc1ccc(CNC(=O)CCc2c(C)nc3ncnn3c2C)cc1,-10.8%,–
Cc1cccc(CNc2cc(-c3cccc(C#N)c3)ncn2)c1,–,158 nM (active)
N/C(CC(=O)Nc1cc(C(F)(F)F)ccc1Cl)=N\O,–,1580 nM (active)
COc1ccc2cc1Oc1ccc(cc1)C[C@@H]1c3c(cc(OC)c4c3Oc3cc5c(cc3O4)CCN[C@H]5C2)CCN1C,-14.6% [at 11.4 µM],–
O=S(=O)(Nc1ccc(Cc2ccncc2)cc1)c1cccs1,–,126 nM (active)
CC(C)C(CCNC(=O)CC(Cc1ccccc1)c1ccco1)c1ccco1 (configuration not stated),-28.6%,–
CSc1nc(N)nc(-c2cccs2)c1C#N,–,2000 nM (active)
C/C(=N\NC(=S)Nc1ccc(F)cc1)C1CC1,–,1780 nM (active)
CC(C)CO/N=C1/C[C@@H](O)[C@@H](O)[C@@H]2[C@H]3C(=O)N(c4ccc(F)cc4F)C(=O)[C@@H]3CC[C@@H]12,-0.174% [at 11.4 µM],–
OC1(c2ccc(OC(F)F)cc2)CSC(=Nc2cccnc2)N1C1CC1 (configuration not stated),–,1120 nM (active)
Cc1cnc(CNc2ncncc2-c2ccc3c(c2)OCO3)cn1,–,2000 nM (active)
COc1ccccc1C(=O)NC(=S)N1CCCc2ccccc21,–,2240 nM (active)
CN(Cc1ccco1)c1cc(-c2ccoc2)ncn1,-19.3%,–
CO[C@@H]1COC(=O)C/C=C\[C@@H](C)[C@H](OC)COC(=O)[C@H](COCc2ccccc2)NC(=O)C/C=C\[C@H]1C,-0.402% [at 11.4 µM],–
Cc1ccccc1C(=O)Nc1cccc(NC(=S)NC(=O)c2cccs2)c1,–,3160 nM (active)
O=C(O)Cc1cc2ccccc2nc1C(=O)O,-19.6%,–
COc1ccc(C(NC(=O)c2ccc(-c3ccccc3)cc2)c2ccccc2)cc1 (configuration not stated),-2.05%,–
Cc1ccc(NC(=O)C2CCN(S(=O)(=O)c3c(C)n[nH]c3C)CC2)nc1,-28.3%,–
Cc1cnc(CNc2ncnc3ccc(-c4ccoc4)cc23)cn1,–,12600 nM (active)
COc1ccc(-c2csc(NC(=O)Cn3nc(C)cc3C)n2)cc1,–,3160 nM (active)
CCNC(=O)CC1C(=O)N(c2ccc(F)cc2)C(=O)N1CCc1ccc(OC)cc1 (configuration not stated),-10.7%,–
CCOC(=O)CC(=O)CSc1nc(-c2cccnc2)cc(C)c1C#N,–,10000 nM (active)
CSc1nc(C)c(CCOC(=O)c2cccc(C)c2)c(=O)[nH]1,-10.3%,–
CCNc1ncc2nc(-c3ccc(F)cc3)c(=O)n(C)c2n1,–,501 nM (active)
